Source: PubChem BioAssay (EPA / NIEHS)
The source made the active and inactive calls. Rule for the calls: active = hit-call score of the fitted dose curve at least 0.9, where 1 is the maximum; inactive = score below 0.9.

Legend:
[1] = APR_HepG2_P-H2AX_72hr: Apredica 72-hour HepG2 Assay for H2AX Phosphorylation (AID 2282916); settings: imaging, actives raise or lower the signal;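 note: phospho-histone H2A.x immunostain intensity per cell marking DNA damage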
How it was run: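 Human hepatoma HepG2 cells are dosed across ten concentrations (0.39 to 200 uM, 0.5% v/v DMSO) and incubated 72 hr. Phospho-histone H2A.x is then detected by antibody staining alongside c-Jun and Hoechst, and quantified by automated fluorescence imaging.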

[2] = APR_HepG2_MitoticArrest_72hr: Apredica 72-hour HepG2 Assay for Mitotic Arrest (AID 2282918); settings: high-content imaging, actives raise or lower the signal
How it was run: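 HepG2 cells were exposed for 72 hr to compound at 0.39–200 uM (10 concentrations, duplicate) in 0.5% v/v DMSO, fixed in 3.7% formaldehyde, immunostained for phospho-histone H3 with Hoechst 33342 and imaged by high-content fluorescence; bidirectional fits versus DMSO.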

[3] = APR_HepG2_P-H2AX_24hr: Apredica 24-hour HepG2 Assay for H2AX Phosphorylation (AID 2282920); settings: high-content imaging, actives raise or lower the signal
How it was run: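 HepG2 human liver cells were exposed for 24 hr to compounds at 0.39–200 uM in duplicate, with 0.5% v/v DMSO final. Fixed cells were immunostained for phospho-histone H2A.x plus Hoechst 33342, imaged by HCS fluorescence, and fitted bidirectionally against DMSO.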

[4] = APR_HepG2_StressKinase_72hr: Apredica 72-hour HepG2 Assay for Stress Kinase (AID 2282921); settings: HepG2 stress kinase (phospho-c-Jun) imaging, actives raise or lower the signal
How it was run: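 After a 72 h compound treatment spanning 0.39 to 200 uM, formaldehyde-fixed cells are labelled for phosphorylated c-Jun and nuclei, imaged by automated fluorescence microscopy, and activity is fitted in both directions relative to DMSO controls.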

[5] = APR_HepG2_p53Act_72hr: Apredica 72-hour HepG2 Assay for p53 Activation (AID 2282923); settings: high-content imaging, actives raise or lower the signal;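 note: average cellular p53 protein immunofluorescence intensity in HepG2 cells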
How it was run: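 Imaging-based endpoint: after 72 hr compound exposure (up to 200 uM, 0.5% DMSO), fixed and permeabilized monolayers were labelled with anti-p53 antibody and imaged; signal change in either direction was fitted relative to DMSO controls.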

[6] = APR_HepG2_MitoMass_72hr: Apredica 72-hour HepG2 Assay for Mitochondrial Mass (AID 2282924); settings: high-content imaging, actives raise or lower the signal;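 note: MitoTracker Red CMXRos stain intensity per cell imaged as mitochondrial mass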
How it was run: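 Read-out: MitoTracker Red fluorescence intensity from automated imaging (20x, six fields per well) in human HepG2 liver cells. Dosing ran 72 hr, 0.39–200 uM, 0.5% DMSO; bidirectional curve fitting versus DMSO baseline.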

[7] = APR_HepG2_NuclearSize_72hr: Apredica 72-hour HepG2 Assay for Nuclear Size (AID 2282925); settings: high-content imaging, actives raise or lower the signal
How it was run: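 Read-out: nuclear diameter from Hoechst 33342 images (ArrayScan, 20x, six fields/well), via cell-cycle image analysis. HepG2 were dosed 0.39–200 uM for 72 hr in 0.5% DMSO. Bidirectional fit relative to DMSO.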

[8] = APR_HepG2_StressKinase_24hr: Apredica 24-hour HepG2 Assay for Stress Kinase (AID 2282922); settings: HepG2 stress kinase (phospho-c-Jun) imaging, actives raise or lower the signal
How it was run: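 Read-out: phospho-c-Jun immunofluorescence (Cy3 secondary) quantified by high-content imaging at 20x, nuclei defined by Hoechst 33342. Human HepG2 liver cells dosed 24 hr, 0.39–200 uM, DMSO 0.5% v/v; gain or loss of signal fitted relative to DMSO.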

[9] = APR_HepG2_MicrotubuleCSK_72hr: Apredica 72-hour HepG2 Assay for Microtubule CSK Stabilty (AID 2282919); settings: HepG2 microtubule cytoskeleton, high-content imaging, actives raise or lower the signal
How it was run: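 HepG2, 72 hr cmpd exposure, 0.39–200 uM (10 pts, duplicate), 0.5% DMSO. 3.7% formaldehyde fix, 0.5% Triton perm, anti-alpha-tubulin/Cy5 plus Hoechst. HCS fluorescence intensity; bidirectional fit vs DMSO baseline; taxol as positive control.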

Measured: AC50

COS(=O)(=O)OC
not listed: [8] | [9]
inactive: all other assays above

CCC(C)(CC)c1cc(NC(=O)c2c(OC)cccc2OC)on1
inactive: [1] | [2] | [4] | [6] | [7]

CCC(C)c1cc([N+](=O)[O-])cc([N+](=O)[O-])c1O (centres undefined)
active: [1] 69.7 µM | [6] 72.3 µM
not listed: [3] | [9]
inactive: all other assays above

Clc1ccc(C(c2ccccc2Cl)C(Cl)(Cl)Cl)cc1 (centres undefined)
active: [2] 50.9 µM
inactive: [1] | [4] | [5] | [6] | [7]

CCOP(=S)(OCC)SCSC(C)(C)C
not listed: [3] | [8]
inactive: all other assays above

Cc1cccc(C)c1N
not listed: [3] | [8] | [9]
inactive: all other assays above

CO/C=C(/C(=O)OC)c1ccccc1COc1cccc(C(F)(F)F)n1
inactive: [4] | [7]
active: [1] 20.5 µM | [2] 29.1 µM | [5] 26.9 µM | [6] 0.638 µM

CCCCCCCCCC[N+](C)(C)CCCCCCCCCC
active: [1] 5.55 µM | [2] 3.61 µM | [5] 3.25 µM | [6] 3.13 µM
inactive: [4] | [8] | [7]

CCSC(=O)N(CC)C1CCCCC1
not listed: [5] | [8] | [9]
inactive: all other assays above

c1cc2ccc3cccc4ccc(c1)c2c34
active: [1] 104 µM | [7] 113 µM
not listed: [3] | [8]
inactive: all other assays above

COc1ccc(O)c(C(C)(C)C)c1
not listed: [8] | [9]
inactive: all other assays above

O=S(=O)(O)C(F)(F)C(F)(F)C(F)(F)C(F)(F)F
not listed: [3] | [8]
inactive: all other assays above

ClC1=C(Cl)[C@]2(Cl)[C@@H]3[C@@H]4C[C@@H]([C@H]5O[C@@H]45)[C@@H]3[C@@]1(Cl)C2(Cl)Cl
active: [1] 41 µM | [2] 32.6 µM
not listed: [9]
inactive: all other assays above

Oc1c(Cl)c(Cl)c(Cl)c(Cl)c1Cl
not listed: [3] | [8] | [9]
inactive: all other assays above

Cc1cc(O)ccc1Cl
not listed: [3] | [9]
inactive: all other assays above
